Measurements as given in PubChem BioAssay AID493168 (National Center for Advancing Translational Sciences (NCATS), 2011).
Inconclusive results are not listed. A number with no mark means an inactive call. Activity calls are given as the source filed them. Calls come from the whole dose curve; as a rule, active = well fitted inhibition curve with a large enough effect; inconclusive = small, poorly fitted or top-dose-only effect, or effect the other way; inactive = flat fitted curve, though single readings scatter.

What follows are compounds tested against Ubiquitin carboxyl-terminal hydrolase 2 (Homo sapiens) (UniProt O75604) (assay: Confirmation Assay for Inhibitors of Ubiquitin-specific Protease USP2a Using CHOP2 as the Reporter). Conditions: USP2 core, Ub-CHOP2 coupled reporter fluorescence; series mostly up to 38.3 µM; activity change, negative = inhibition: at the top concentration.
Ubiquitin carboxyl-terminal hydrolase 2 (Homo sapiens), sequence (O75604 whole entry, looked up): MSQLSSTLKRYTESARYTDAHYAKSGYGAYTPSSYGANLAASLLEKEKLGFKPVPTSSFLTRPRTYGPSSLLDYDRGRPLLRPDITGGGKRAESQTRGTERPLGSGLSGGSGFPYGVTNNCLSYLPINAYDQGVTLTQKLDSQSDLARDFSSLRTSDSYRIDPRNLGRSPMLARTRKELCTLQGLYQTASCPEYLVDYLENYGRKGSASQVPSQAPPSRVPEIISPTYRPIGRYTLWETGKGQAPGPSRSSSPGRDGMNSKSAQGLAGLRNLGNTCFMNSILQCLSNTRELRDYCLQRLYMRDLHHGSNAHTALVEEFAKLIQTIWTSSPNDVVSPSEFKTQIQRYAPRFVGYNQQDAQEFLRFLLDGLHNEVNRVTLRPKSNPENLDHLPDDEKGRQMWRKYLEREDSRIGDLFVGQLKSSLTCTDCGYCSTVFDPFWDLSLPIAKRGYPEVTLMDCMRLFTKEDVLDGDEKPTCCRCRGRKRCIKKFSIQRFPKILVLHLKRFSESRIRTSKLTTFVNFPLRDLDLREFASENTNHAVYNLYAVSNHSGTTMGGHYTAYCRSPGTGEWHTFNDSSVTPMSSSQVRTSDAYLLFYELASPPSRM
In short: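 USP2 core (10 nM final) was preincubated with compound for 30 min at RT in Tris-HCl pH 8.0, CaCl2, beta-mercaptoethanol, CHAPS. Ub-CHOP2 and reporter substrate (25 nM final each) were added, and fluorescence (Ex 485/Em 531 nm) was read after 60 min.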
Note: nearly all actives have a fitted effect of over 55% in size.
Potency is the fitted concentration of half-maximal effect.
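Throughout, for activity change, negative = inhibition: plate controls were DMSO wells for no effect and full inhibition by NEM control for full effect.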

| Compound | Potency | activity change, negative = inhibition [%] |
| --- | --- | --- |
| CC(C)c1ccc(Nc2nnc(SCC(=O)c3nnc(-c4ccccc4)o3)s2)cc1 | 6.56 µM (active) |  |
| C(=N\N(c1ccccc1)c1ccccc1)/c1ccccn1 |  | 3.64 |
| Cc1ccc(CN2C(=O)N/C(=C\c3cccn3-c3cccc(C(=O)O)c3)C2=O)cc1 |  | 1.47 |
| O=C(Nc1cccc(Cl)c1)Nc1nnc(CC2=CCCCC2)s1 |  | 1.35 |
| O=C(Nc1ccccc1)c1cc(Cl)nc2ccccc12 |  | -1.69 |
| CCOc1ccccc1C(=O)NC1CC2CCCC(C1)N2C1CC1 (centres undefined) |  | 5.99 |
| c1ccc(-c2ccccc2OCCCN2CCOCC2)cc1 |  | -6.11 |
| Cn1c(C(=O)NCCN2CCOCC2)cc2c(=O)n(C)c3ccccc3c21 |  | -0.508 |
| O=C1c2ccccc2C(=O)N1CCCCn1c(=O)oc2ccccc21 |  | -0.817 |
| O=C(c1ccc(CS(=O)(=O)c2ccc(Br)cc2)o1)N1CCCC1 |  | -3.63 |
| COc1cc(/C=N/NC(=O)c2cc(-c3ccccc3)nc3ccccc23)ccc1O |  | 0.701 |
| COCCn1c(CN(Cc2ccccc2)Cc2ccccc2)nc2c1c(=O)n(C)c(=O)n2C |  | 3.16 |
| Cc1ccc(C(=O)NCc2ccc3c(c2)OCO3)cc1N1CCCC1=O |  | -2.42 |
| COc1ccc(C2CC(=O)N3CN(c4ccccc4F)CSC3=C2C#N)cc1OC (centres undefined) |  | -2.34 |
| Cc1cc(C)n2nc(S(=O)(=O)NCCc3ccccc3)nc2n1 |  | -0.0643 |
| CSCC[C@H](NC(=O)C1CCN(S(=O)(=O)c2ccc(C)cc2)CC1)C(=O)NCc1ccco1 |  | -3.41 |
| NS(=O)(=O)c1ccc(N=Nc2c(O)c(C(=O)O)cc3ccccc23)cc1 | 13.1 µM (active) |  |
| C=CC#CC[N+]1(CC#Cc2ccccc2)CCOCC1 | 3.69 µM (active) |  |
| Cc1c(N=C/C=C2\N(C)c3ccccc3C2(C)C)c(=O)n(-c2ccccc2)n1C |  | -1.52 |
| Cc1cccc(N2CCN(C(=O)CCc3nc4ccccc4[nH]3)CC2C)c1 (centres undefined) |  | 2.72 |

| Compound | Potency | activity change, negative = inhibition [%] |
| --- | --- | --- |
| CCOc1cccc(NC(=O)/C(C#N)=C\c2cn(CC(=O)O)c3ccccc23)c1 |  | 2.89 |
| c1ccc(-c2nc3nc4ccccc4nc3n2Cc2ccco2)cc1 |  | 5.83 |
| COc1ccc(CNS(=O)(=O)c2ccc(S(=O)(=O)N3CCCCC3)cc2)cc1 |  | -0.642 |
| O=C(CSCc1cnn(-c2ccccc2)c1-n1cccc1)NCC1CCCO1 (centres undefined) |  | 1.16 |
| Cc1ccc(S(=O)(=O)Nc2ccccc2C(=O)Nc2nc(-c3ccc(F)cc3)cs2)cc1 | 14.7 µM (active) |  |
| CCCCNc1nc2ccccc2nc1NS(=O)(=O)c1cccs1 |  | 3.77 |
| O=C(Nc1ccncc1)c1ccc(S(=O)(=O)Nc2ccccc2)cc1 | 14.7 µM (active) |  |
| CC1CCCCN1CCNC(=O)CC1Oc2ccccc2NC1=O (centres undefined) |  | 5.53 |
| CCOc1ccccc1C(=O)N[C@H](C(=O)Nc1ccc(OC)c(S(=O)(=O)N2CCOCC2)c1)C(C)C |  | 0.171 |
| Cc1ccc(NC(=O)c2cc(-c3ccco3)nc3ccccc23)cc1S(=O)(=O)N1CCOCC1 | 11.7 µM (active) |  |
| Nc1ccc2nc(-c3cccc(-c4nc5ccc(N)cc5[nH]4)c3)[nH]c2c1 |  | -6.9 |
| O=S(=O)(NC1CCSc2ccccc21)c1ccccc1 (centres undefined) |  | -6.24 |
| CC(=O)c1ccc(Nc2ncnc3c2oc2ccccc23)cc1 |  | 6.35 |
| Cc1ccc(C(C)C)c(OCc2nn(CC(=O)c3ccc(OC(F)F)cc3)c3[n+]2CCCCC3)c1 |  | -5.42 |
| CCC/C(O)=C1\C(=O)CC(C)(C)CC1=Nc1ccc(OC)cc1OC |  | -6.51 |
| Cc1ccc(S(=O)(=O)N2[C@@H](c3ccc(C(C)(C)C)cc3)C(C(=O)O)=CC[C@H]2c2ccc(Cl)cc2)cc1 | 14.7 µM (active) |  |
| COc1ccc(-c2nc(Cn3c(SCc4ccc(F)cc4)nc4ccncc43)c(C)o2)cc1OC |  | -0.811 |
| COc1ccc(CCN2CC(C#N)=C3c4cc(OC)c(OC)cc4CCN3C2)cc1OC |  | -0.858 |
| Cc1c(NC(=O)C2CCCN(S(=O)(=O)c3cnc[nH]3)C2)c(=O)n(-c2ccccc2)n1C (centres undefined) |  | 4.21 |
